# Reference: PubChem BioAssay AID1942 (Johns Hopkins Ion Channel Center, 2009)
# Hit rate of the full screen: of about 2,400 compounds, about 580 (24%) were called active. The list is a sample of the results. Unmarked numbers belong to inactive results.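 How the source made its calls: active means activity change at or above the mean plus 3 SD of buffer wells without dofetilide, per plate; inactive means the rest.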
# Target: Potassium voltage-gated channel subfamily KQT member 2 (Rattus norvegicus) (UniProt O88943)
# Test: rat KCNQ2 channel activation by compounds alone, confirmation, counter-screen for hERG block protector project, cell-based, CHO, FluxOR thallium flux (AID 1942);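 further: normalized value minus buffer-control mean plus three SD of buffer wells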
# Details: CHO-KCNQ2 cells, FluxOR thallium flux fluorescence; at 10 µM; hits give high values
# Sequence of Potassium voltage-gated channel subfamily KQT member 2 (Rattus norvegicus) (O88943 whole entry, looked up): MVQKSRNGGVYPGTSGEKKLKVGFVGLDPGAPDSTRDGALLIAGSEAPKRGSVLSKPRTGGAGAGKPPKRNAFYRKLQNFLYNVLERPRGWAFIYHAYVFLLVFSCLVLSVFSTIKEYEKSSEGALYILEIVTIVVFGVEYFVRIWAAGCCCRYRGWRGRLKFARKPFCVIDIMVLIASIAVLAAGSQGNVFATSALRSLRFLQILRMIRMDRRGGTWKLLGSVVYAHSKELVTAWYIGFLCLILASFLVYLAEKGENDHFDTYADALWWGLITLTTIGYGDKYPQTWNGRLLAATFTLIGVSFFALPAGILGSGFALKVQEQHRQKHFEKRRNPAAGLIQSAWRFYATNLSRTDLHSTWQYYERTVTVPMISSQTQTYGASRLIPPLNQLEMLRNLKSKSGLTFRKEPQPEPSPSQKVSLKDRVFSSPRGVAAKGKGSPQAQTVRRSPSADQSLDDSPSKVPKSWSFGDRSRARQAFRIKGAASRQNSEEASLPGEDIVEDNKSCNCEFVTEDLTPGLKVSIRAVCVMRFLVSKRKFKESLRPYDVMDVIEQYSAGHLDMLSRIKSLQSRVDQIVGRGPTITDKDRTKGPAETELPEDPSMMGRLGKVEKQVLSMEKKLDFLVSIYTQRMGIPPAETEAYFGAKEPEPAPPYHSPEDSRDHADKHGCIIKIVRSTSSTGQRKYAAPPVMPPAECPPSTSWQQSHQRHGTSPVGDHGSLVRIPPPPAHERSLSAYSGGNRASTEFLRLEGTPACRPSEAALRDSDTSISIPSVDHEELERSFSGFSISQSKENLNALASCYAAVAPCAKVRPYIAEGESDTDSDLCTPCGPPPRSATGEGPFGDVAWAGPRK
row,Structure (SMILES),"activity change, less the hit threshold"
1,COc1ccc(-c2cc(C(F)(F)F)nc(SCC(=O)NCc3cccs3)n2)cc1,-14.1%
2,O=C(NC(=S)Nc1ccc(N2CCCCC2)c(Cl)c1)c1cccs1,-0.7%
3,CCC1(c2ccccc2)NC(=S)N(c2ccc(C)c(C)c2)N1 (stereo not given),111% (active)
4,O=C(NCc1ccco1)C1CCN(C(=O)Cc2ccccc2)CC1,-17.3%
5,CCCCCC/C(C)=C1/SC(=S)NC1=O,71.1% (active)
6,CCc1ccc(/C=C/C(=O)c2cc(Br)ccc(=O)c2O)cc1,-8.6%
7,O=C(O)c1cc(/C=N\O)ccc1OCc1ccccc1,-16.1%
8,CCOC(=O)c1cnc(-n2nc(C)cc2C)nc1Nc1cccc(C(=O)O)c1,-13.4%
9,Cc1ccc(-c2nnn(CC(=O)N(CC3CCCO3)C(C(=O)NC3CCCC3)c3ccc(O)cc3)n2)o1 (stereo not given),-15.8%
10,COc1ccc(CCNC(=O)Cn2c(=O)n(-c3ccc(F)cc3)c(=O)c3sccc32)cc1OC,-19.4%
11,Cc1ccc(/C=N/Nc2nc(C(C)(C)C)cs2)o1,-0.3%
12,O=c1c2cc(Cl)ccc2nc(-c2ccc([N+](=O)[O-])cc2)n1O,31.4% (active)
13,Cc1ccc(NC(=S)N2CCN(c3ccccc3F)CC2)c(C)c1,-10.4%
14,O=C(NC(=S)NCCC1=CCCCC1)c1ccc(Br)o1,3.5% (active)
15,Cc1ccc(NC(=O)c2cc(-c3ccc4c(c3)OCO4)on2)cc1,-8.6%
16,CCCN1C(=O)/C(=C/c2ccc3c(c2)OCO3)NC1=S,-10.1%
17,CCOC(=O)c1sc2nc(Cc3ccc(Cl)cc3)[nH]c(=S)c2c1C,-4.8%
18,COc1ccc(Cc2c(O)nc(SCC(=O)NC(C)(C)C)[nH]c2=O)cc1,-19.2%
19,COc1ccc(NC(=O)CSCC(=O)Oc2c(OC)cccc2OC)cc1,-22.1%
20,CCCCN(C(=O)CNC(=O)c1cccs1)C(C(=O)NC1CCCC1)c1ccncc1 (stereo not given),-7.8%
21,CCOc1ccccc1NC(=O)C(=O)CC(=O)c1ccc(OC)cc1,-5.2%
22,Cc1cc(C(=O)Nc2cccc3ccccc23)c(C)o1,-28.1%
23,Cc1ccc(-n2ncc3c(SCC(=O)NNC(=O)c4ccco4)ncnc32)cc1,4.4% (active)
24,Cc1cc(C)c(S(=O)(=O)NCc2ccccn2)c(C)c1,-18.8%
25,COc1cc(CCC(=O)NNC(=O)c2ccc(C)cc2)cc(OC)c1OC,-8.9%

row,Structure (SMILES),"activity change, less the hit threshold"
1,Oc1c(N=NC(=S)Nc2ccccc2F)c2ccccc2n1Cc1cccc(Cl)c1,-13%
2,Nc1ccc(Cl)c(NC(=O)c2cccs2)c1,-12.3%
3,CN(CC(=O)Nc1ccc(OC(F)(F)F)cc1)S(=O)(=O)c1cnc[nH]1,-18.2%
4,CCCCCCC1CCC(C(=O)N2CCOCC2)CC1 (stereo not given),5.9% (active)
5,O=C(NCc1ccc(Cl)cc1)C1CCN(S(=O)(=O)c2cccc3nonc23)CC1,-10%
6,Cc1ccc(Cl)cc1NC(=O)COC(=O)c1ccccc1O,-21.1%
7,C/C(=N\Nc1nc2ccccc2s1)c1ccc(Br)s1,-5.9%
8,CCCCn1nc(NC(=O)COC)c2cc3ccc(C)cc3nc21,-8.8%
9,Cc1ccc(OCC(=O)NC(=S)Nc2ccc(Br)cn2)cc1,12.4% (active)
10,CCc1cc2c(=O)n(CCC(C)C)c(=S)[nH]c2s1,54% (active)
11,Nc1cc(N)nc(SCc2cc(=O)oc3cc4c(cc23)CCC4)n1,-20.8%
12,CC1CCC(N2CCN(C(=O)c3ccccc3F)CC2)CC1 (stereo not given),-9.6%
13,N=C1SCC(=O)N1c1ncc(Cc2ccccc2Cl)s1,-20.8%
14,Cc1cccc(-n2c(=S)[nH]c3sc4c(c3c2=O)CCc2ccccc2-4)c1,-19.9%
15,Cn1c2ccccc2c(=O)c2c(=O)n(Cc3ccco3)c(-c3ccc(Cl)cc3Cl)nc21,-29.7%
16,C/C(=N\NC(=O)c1ccoc1C)c1cccc2ccccc12,55% (active)
17,Cc1ccc(C(C)C)c(OCc2n[nH]c(=S)o2)c1,10.8% (active)
18,Cc1ccc(C)c(OCc2cc(C(=O)N3CCNC(=O)C3)no2)c1,-16%
19,Cc1nc2scc(C)n2c(=O)c1S(=O)(=O)Nc1ccc(N2CCOCC2)cc1,-19.6%
20,CCN(C(=O)c1cc2c(=O)[nH]c3ccc(C)cc3c2s1)c1ccccc1F,-7%
21,S=c1[nH]c2ccccc2n2cccc12,-14.5%
22,Cc1ccc(/C(O)=C/C(=O)C(=O)NC23CC4CC(CC(C4)C2)C3)cc1,1.2% (active)
23,CCOc1cc(Br)c(C(=O)O)cc1OC,-13.8%
24,O=c1c2cc(Br)ccc2nc(-c2ccc(Cl)cc2)n1O,133% (active)
25,COc1ccc(CN(C)C(=O)c2cccc(NS(=O)(=O)c3ccccc3)c2)cc1F,-13.5%

row,Structure (SMILES),"activity change, less the hit threshold"
1,Cc1ccc(NC(=O)c2ccc3c(c2)CCN3S(C)(=O)=O)c(C)c1,-23.2%
2,COc1nccnc1NS(=O)(=O)c1ccc(NC(=S)NC(=O)c2ccccc2F)cc1,-13.5%
3,COc1ccc(CCNC(=O)c2ccc3c(c2)OCO3)cc1,-18%
4,Cn1c(=O)c2sccc2n(Cc2cccc(Br)c2)c1=O,-20.7%
5,CCOC(=O)CC(=O)CSc1nc2c(C)c(C)ccc2cc1C,-15.8%
6,O=C(NCCOC(=O)c1ccc([N+](=O)[O-])cc1)c1cccnc1,-12.2%
7,Cc1ccc(Nc2nc(-c3ccncc3)cs2)cc1,-17.9%
8,O=C(c1cc2c(s1)-c1ccccc1OC2)N1CCCC1,-12.6%
9,COc1ccc(CCNC(=O)CSc2ccc3nnc(CCNC(=O)c4ccccc4)n3n2)cc1OC,-18.6%
10,CCn1c(=S)[nH]c2sc3c(c2c1=O)CCCC3,49.6% (active)
11,O=C(NC(=S)Nc1ccccc1Cl)c1csnn1,71.3% (active)
12,C/C(Nc1cccc(F)c1)=C(/C#N)C(N)=O,-14.7%
13,C=CCN(CC=C)C(=S)NC(=O)/C=C/c1ccc(OC)cc1,-0.6%
14,COc1ccc(-c2cc(C(=O)N3CCCC3)no2)cc1,-9%
15,CCOc1ccc2nc(/N=C/c3nc(-c4ccc(Br)cc4)oc3O)sc2c1,-9.3%
16,COc1ccc(C(=O)O)cc1S(=O)(=O)Nc1cccc(C(F)(F)F)c1,-13.4%
17,CC(C)(C)n1nnnc1C(c1cc2cc3c(cc2[nH]c1=O)OCCO3)N1CCSCC1 (stereo not given),-17.4%
18,Cc1ccc2oc3c(c(=O)c2c1)C(c1cccs1)N(CCCN(C)C)C3=O (stereo not given),7.1% (active)
19,CCOC(=O)c1sc(NC(=S)NC(=O)c2ccco2)nc1C,4.8% (active)
20,COC(=O)Cn1c(=NC(=O)c2sc3ccccc3c2Cl)sc2cc(S(N)(=O)=O)ccc21,-18.9%
21,CCN(CC)C(=O)CN1C(=O)C2CC=C(Cl)CC2C1=O (stereo not given),-12.3%
22,Cc1ccc(N=C2NC(=O)/C(=C/c3cccs3)S2)cc1C,-6.4%
23,CCC1CCc2c(sc(NC(=O)C3CC=CCC3C(=O)O)c2C#N)C1 (stereo not given),1.4% (active)
24,Cc1c(C)n(CCN(C)C)c2ccc(C(=O)OCCN(C)C)cc12,-12.7%
25,O=C(COc1ccc(Cl)cc1)N1CCN(Cc2ccc3c(c2)OCO3)CC1,-4.9%

row,Structure (SMILES),"activity change, less the hit threshold"
1,C=C(C)CNC(=S)Nc1nc2c(cc1C(=O)OCC)CCCC2,-9.5%
2,COc1ccc(-c2nc3ccc(C(=O)NCC(OC)OC)cc3nc2-c2ccc(OC)c(OC)c2)cc1OC,-22.7%
3,Cc1cc(C(F)(F)F)c2sc(N)nc2n1,-4.4%
4,O=c1[nH]c(=S)[nH]c2c1C(c1ccc(Br)cc1)c1c([nH]c(=S)[nH]c1=O)O2,-17.1%
5,CCOC(=O)c1c(NC(=S)NC)sc2c1CC(C)(C)SC2,97.7% (active)
6,Cc1ccc(CNS(=O)(=O)c2ccc(C(F)(F)F)cc2)n1C,-26.5%
7,CCC(Cc1ccccc1)n1c(=S)[nH]c2ccccc2c1=O (stereo not given),-14%
8,COc1ccc2nc(N=Nc3c(O)ccc4ccccc34)sc2c1,-4.3%
9,S=c1nc(-c2ccccc2)[nH]c2ccc(Br)cc12,135% (active)
10,COc1ccccc1C(=O)NCc1ccc2c(c1)OCO2,-21.4%
11,CCCCNC(=S)NC(=O)c1ccc([N+](=O)[O-])cc1,22.9% (active)
12,COc1ccccc1C(=O)NNC(=S)NC(=O)c1sc2ccccc2c1Cl,19.7% (active)
13,COc1cc(C(=O)Nc2ccc(O)cc2C(=O)O)ccc1OC(C)=O,-10.8%
14,CCCCCOc1ccc(C2C(C(C)=O)=C(C)Nc3ncnn32)cc1OC (stereo not given),-11.7%
15,COCCNC(=O)C1CC(=O)N(c2ccc(OC)cc2)C1c1ccc(OC)cc1 (stereo not given),-16.8%
16,Cc1ccc(C(C)C)cc1OCCn1cncn1,-20.3%
17,Cc1[nH]c(=S)c(C#N)c(C)c1Cc1ccc(Cl)cc1Cl,-7.1%
18,CCOC(=O)c1c(NS(C)(=O)=O)sc2c1CCC(C)C2 (stereo not given),26.3% (active)
19,Cc1cccc(/C=N/n2c(COc3ccccc3)n[nH]c2=S)c1,-13.8%
20,COc1ccc(-n2nc(C(=O)NCC(=O)NCc3ccc(F)cc3)c3ccccc3c2=O)cc1OC,-10.3%
21,CCOc1ccc(NC(=O)c2ccc3c(c2)CCN3S(C)(=O)=O)cc1,-27.8%
22,COc1cccc(/C=N/n2c(SC)nnc2-c2ccccc2)c1O,2.8% (active)
23,COc1ccc(C)cc1NC(=O)Nc1ccc(C(=O)N2CCCC2)cc1,-13.8%
24,O=C(COC(=O)c1cc(Br)ccc1O)Nc1cccnc1Cl,-19.3%
25,S=c1nn[nH]n1C12CC3CC(CC(C3)C1)C2,21.6% (active)
